# Bioassay records from PubChem BioAssay.
# Tau fibril FP = inhibitors of human tau fibril formation; K18 P301L tau heparin fibrillization, Alexa594 FP, 6 h; Potency, µM (series often up to 57.7 µM), inactives show top-dose activity, negative = inhibition, most hits filed as inhibitors; 0.39% of 280,000 active; AID 1468; further: potency means the concentration at half of the fitted maximal effect; nearly all actives have a fitted effect of over 55% in size
# Target sequence (P10636 561-689 P618L limits assumed): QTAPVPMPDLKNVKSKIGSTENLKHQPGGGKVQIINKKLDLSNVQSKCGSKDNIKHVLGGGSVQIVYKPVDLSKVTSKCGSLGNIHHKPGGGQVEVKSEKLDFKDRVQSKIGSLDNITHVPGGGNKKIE
#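 Steps: dispense K18 P301L tau (15 uM plus 0.24 uM Alexa 594 tracer, final) in pH 7 sodium acetate; add compound; add heparin (20 uM final); incubate 6 hr, 37 C; add ThT (30 uM final); after 1 hr ambient, read FP.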
# TRb SRC2 PPI = TRbeta-SRC2 interaction inhibition; P10828; TRbeta-SRC2 peptide binding, fluorescence polarization; receptor liganded with 1 µM T3; Potency, µM (highest dose often 106 µM), for the others: top-dose activity change, negative = inhibition, actives largely listed as inhibitors; 0.065% of 280,000 active; AID 1469;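 further: potency means the concentration at half of the fitted maximal effect; plate controls were bound peptide for no effect and peptide without receptor for full effect; nearly all actives have a fitted effect of over 50% in size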
# Target sequence (P10828 whole entry, looked up): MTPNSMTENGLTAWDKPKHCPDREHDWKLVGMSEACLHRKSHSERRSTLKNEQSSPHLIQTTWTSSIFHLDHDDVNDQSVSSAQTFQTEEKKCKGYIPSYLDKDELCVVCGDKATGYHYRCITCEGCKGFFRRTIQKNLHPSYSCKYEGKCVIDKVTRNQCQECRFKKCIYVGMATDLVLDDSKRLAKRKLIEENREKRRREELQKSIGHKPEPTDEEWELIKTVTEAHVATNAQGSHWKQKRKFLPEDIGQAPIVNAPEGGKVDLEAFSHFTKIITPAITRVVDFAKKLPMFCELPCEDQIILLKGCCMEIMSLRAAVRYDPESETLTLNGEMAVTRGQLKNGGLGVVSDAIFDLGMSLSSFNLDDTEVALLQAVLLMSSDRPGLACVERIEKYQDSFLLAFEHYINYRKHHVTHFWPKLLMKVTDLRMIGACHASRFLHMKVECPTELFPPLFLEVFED
#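 Quantitative HTS by FP: 0.6 uM TRb LBD, 20 nM labeled SRC2 20-mer, 1 uM T3, 5% DMSO; 5 hr ambient incubation; % activity per concentration and potencies from concentration series.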
# Tau fluor counter = counter-screen for tau fibril formation inhibitors; 0.93% of 280,000 active; Potency, µM (highest dose often 57.7 µM), for the others: at the highest dose activity change, negative = decrease; tau K18 P301L Alexa594 fluorescence, heparin fibrillization; further: potency means the concentration at half of the fitted maximal effect; nearly all actives have a fitted effect of over 55% in size
#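 Human K18 P301L tau (15 uM unlabeled plus 0.24 uM Alexa 594-labeled, final) in 100 mM sodium acetate pH 7 was mixed with compound and 20 uM heparin and incubated 6 hr at 37 C.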
# Tau ThT inhib = inhibitors of human tau fibril formation, thioflavin T binding. P10636. recombinant tau K18 P301L (four-repeat tau fragment), heparin-induced fibrillization, ThT fluorescence. Potency, µM (highest dose often 57.4 µM), without a hit: top-dose activity, negative = inhibition, most hits filed as inhibitors. 2.1% of 270,000 active. AID 1460; further: potency means the concentration at half of the fitted maximal effect; nearly all actives have a fitted effect of over 55% in size
#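 Heparin-induced (20 uM) aggregation of recombinant human K18 P301L tau, 15 uM unlabeled with 0.24 uM labeled, pH 7 acetate buffer, 6 hr at 37 C with compound. Fibrils quantified by 30 uM ThT fluorescence after 1 hr ambient incubation.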
# PNC inhibitor = perinucleolar compartment assembly inhibition | activity change (PNC), negative = inhibition, % at 10 µM | PC3M PTB-GFP, PNC prevalence imaging, 16 h; hits give low values | 3.1% of 140,000 active;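 active means readout at or below -70, meaning at least 70% loss of cells showing the perinucleolar compartment, a nuclear body marking cancer cells; inconclusive means readout between -30 and a set limit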;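 further: plate controls were DMSO wells for no effect and camptothecin positive control wells for full effect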
#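 PC3M cells stably expressing PTB-GFP, 750–1000 cells/well, treated 16 h at 37 °C with compound (23 nl of library stock), in duplicate. After paraformaldehyde fixation and Hoechst stain, imaged at 20x; PNC prevalence scored by image analysis.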
# TR SRC2 fluor cs = Texas Red fluorescence interference in TRb-SRC2 counter-screen; 0.29% of 280,000 active; AID 1479; TRb/SRC2 Texas Red total fluorescence interference; Potency, µM (highest dose often 106 µM), inactives show at the top dose fluorescence change, negative = quenching; active means well fitted curve in either direction with a large enough effect; inconclusive means small, poorly fitted or top-dose-only effect; further: potency means the concentration at half of the fitted maximal effect
#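 Human TRb ligand-binding domain at 0.6 uM with 20 nM Texas Red SRC2 peptide in Tris buffer containing 1 uM T3 and 5% DMSO, incubated with compound 5 h at ambient temperature. Total fluorescence (555/632 nm) calculated as parallel + 2 × perpendicular.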
# * hit, by the source's call; u = inconclusive; x = no result shown; [ ] = remark or other dose. This is a sample that favours compounds with a hit; in the whole collection about 4.6% have one here. Unless noted, the call rests on the fitted dose curve; in most records, active means well fitted curve in the direction sought with a large enough effect; inconclusive means small, poorly fitted or top-dose-only effect, or another doubt; inactive means no such curve, though single readings can be large; an effect the other way counts as inactive or inconclusive. Unless noted, on the % scale 0 is the no-effect control and ±100 the full control effect.
SMILES,Tau fibril FP,TRb SRC2 PPI,Tau fluor counter,Tau ThT inhib,PNC inhibitor,TR SRC2 fluor cs
CCC(C)NC(=O)C1c2cc(OC)c(OC)cc2C(=O)N(C)C1c1ccc(OC)cc1 (stereo not drawn),-0.5%,-2.8%,-2.0%,-2.1%,-100.0*,-3.8%
CC(NS(C)(=O)=O)C(c1cccs1)N1CCN(Cc2ccccc2)CC1 (stereo not drawn),4.3%,-5.5%,-0.9%,-8.5%,u,-0.1%
Cc1ccc(N)cc1[N+](=O)[O-],x,-0.4%,x,x,x,-3.8%
COC(=O)c1c(C)[nH]c(C=O)c1-c1ccccc1,7.0%,0.3%,-11.3%,-16.3%,x,-1.0%
C=CCNC(=S)N1CCN(c2ccc([N+](=O)[O-])cc2)CC1,0.6%,-1.5%,-9.8%,12.6µM*,20.3,-5.6%
c1cncc(Nc2nc(-c3cccs3)cs2)c1,9.2%,-18.4%,15.8µM*[quencher],u,u,0.0%
C[C@@H](C(=O)N[C@@H](Cc1c[nH]c2ccccc12)C(=O)O)n1nnc2ccccc2c1=O,-1.7%,-2.1%,-2.6%,-3.9%,x,-4.2%
Cn1ccnc1SCC(=O)Nc1ccc(Oc2ccccc2)cc1,0.2%,-2.0%,-10.3%,-8.5%,-19.2,-1.6%
Cn1c(-c2ccccc2)cnc1NCc1ccccc1O,-0.4%,4.5%,-9.8%,-1.1%,x,-10.8%
N/C(Cc1ccc(Cl)cc1Cl)=N\OC(=O)Cc1cccs1,-5.3%,-9.9%,-15.4%,-13.6%,-123.8*,0.3%
CC1Cc2ccccc2N1S(=O)(=O)c1cccc(C(=O)NCCCO)c1 (stereo not drawn),-6.2%,7.1%,-6.5%,-3.5%,21.8,-1.3%
CCOc1ccc(C2NC(=O)C(C#N)=C(S)N2c2cccc(C)c2)cc1OC (stereo not drawn),u,0.0%,-24.8%,31.6µM*,x,-0.6%
O=C(CS(=O)(=O)c1cn(Cc2ccc(Cl)cc2)c2ccccc12)N1CCCCC1,7.6%,-13.7%,0.8%,-4.2%,u,1.7%
Cn1c(=O)oc2cc(S(=O)(=O)NCCC(=O)NC3CCCc4ccccc43)ccc21 (stereo not drawn),-3.3%,1.8%,-1.2%,-4.8%,-3.9,1.2%
COc1ccccc1-n1cnc2cc(NCc3cccs3)ccc21,5.1%,4.8%,u,u,-80.5*,-2.3%
CC(NC(=O)c1ccc(=O)oc1)c1ccccc1 (stereo not drawn),-0.5%,-1.2%,-8.0%,-6.2%,-11.5,-4.2%
Cc1oncc1C(=O)Nc1ccc(C(F)(F)F)cc1,5.5%,-1.1%,-11.5%,-8.6%,u,u
COC/C=C/C1=CC2=CC(=O)C(C)(OC(=O)c3cnc4ccccc4n3)C(=O)C2=CN1Cc1ccccc1 (stereo not drawn),u,-0.9%[11.2 µM],u,10µM*,x,-12.8%[11.2 µM]
N#CC(=C=[N-])c1nc2ccccc2nc1-[n+]1ccccc1,-3.5%,1.9%,-17.7%,u,-28.6,-3.2%
Cc1ccc(CNC(=O)c2cc(=O)c3cc(C)cc(C)c3o2)cc1,u,-14.0%,-18.4%,-10.9%,x,3.98µM*[quencher]
C/C=C/c1c(F)c(F)c(Oc2ccc(C(=O)O)cc2)c(F)c1F,1.0%,-3.8%,-6.4%,-7.1%,-84.5*,-1.2%
N#C/C(=N/Nc1ccc([N+](=O)[O-])cc1)C(=N)N1CCCCC1,0.2%,1.2%,-28.9%,10µM*,x,-3.5%
CS(=O)(=O)N1CCc2cc(C(=O)Nc3ccc(Cl)c(C(F)(F)F)c3)ccc21,20µM*,2.9%,u,17.0%,x,0.5%
COc1ccc(CN=Nc2cc(C)nc(NS(=O)(=O)c3ccccc3Cl)n2)cc1,-2.0%,4.1%,-2.0%,2.0%,x,1.5%
Clc1ccc(Oc2nc(Oc3ccc(Cl)cc3)nc(N3CCOCC3)n2)cc1,2.1%,2.2%,-9.3%,0.6%,-2.8,1.3%
CC1CCN(C(=O)CSc2nc3c(cnn3-c3ccc(Cl)cc3)c(=O)[nH]2)CC1,0.4%,-0.5%,-7.5%,-0.1%,22.9,-2.3%
Cc1ccc2nc(-c3ccc(N)cc3)sc2c1,7.7%,-0.1%,u,5.62µM*,x,-4.9%
COc1ccc(CN(Cc2ccccn2)C(=O)CN2C(=O)C(C)Oc3ccccc32)cc1 (stereo not drawn),3.0%,4.6%,-22.3%,-9.9%,u,-4.8%
CNc1nc(N)c(C(=O)Nc2cc(C)on2)s1,3.0%,-1.4%,-9.5%,-19.2%,x,-0.4%
